Assay in all cases: NCI-60 one-dose screen, 48 h (100 = growth as untreated, 0 = no growth, -100 = all killed)
In experiment [1] the test system is NCI-H23 lung. The settings on record: 10 µM unless noted.
The subject of experiment [2] is NCI-H226 lung. To be noted: 10 µM unless noted.
Experiment [3] has as its system NCI-H322M lung. The settings on record: 10 µM unless noted.
For experiment [4], the system named is HOP-62 NSCLC. To be noted: 10 µM unless noted.
The subject of experiment [5] is NCI-H460 lung. The settings on record: 10 µM unless noted.
The subject of experiment [6] is HOP-92 NSCLC. The settings on record: 10 µM unless noted.
Experiment [7] concerns NCI-H522 lung. To be noted: 10 µM unless noted.
Experiment [8] has as its system A549/ATCC NSCLC. The settings on record: 10 µM unless noted.
Experiment [9] concerns 786-0 renal. To be noted: 10 µM unless noted.
The test system of experiment [10] is COLO 205 colon. To be noted: 10 µM unless noted.
Experiment [11] relates to DU-145 prostate. The settings on record: 10 µM unless noted.
Experiment [12] deals with K-562 leukemia. To be noted: 10 µM unless noted.
For experiment [13], the system named is MALME-3M melanoma. To be noted: 10 µM unless noted.
The subject of experiment [14] is MDA-MB-231 breast. To be noted: 10 µM unless noted.
For experiment [15], the system named is RXF 393 renal. To be noted: 10 µM unless noted.
Experiment [16] has as its system SF-268 CNS. To be noted: 10 µM unless noted.
Experiment [17] deals with SF-295 CNS. The settings on record: 10 µM unless noted.
Experiment [18] has as its system SF-539 CNS. To be noted: 10 µM unless noted.
The test system of experiment [19] is UACC-257 melanoma. The settings on record: 10 µM.
The test system of experiment [20] is M14 melanoma. The settings on record: 10 µM unless noted.

This is an account of results in PubChem BioAssay (NCI).

The panel holds about 83,000 compounds, 20% with a hit somewhere; the sample as a whole holds those more often.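 Testing used 96-well plates and a 48-hour single-concentration exposure. Example: -40 means 40% of the starting cells died.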 Unmarked numbers belong to inactive results. The source made the active and inactive calls. How the source made its calls: active means growth percent below 10; inactive means the rest.

Turning to `CN1CCN(c2ccc(C(=O)/C=C/c3ccc(Cl)c(C(F)(F)F)c3)cc2)CC1`, the growth was 81.5% in experiment [1]; 86% in experiment [2]; 78.8% in experiment [3]; 88.9% in [4]; 88% in experiment [5]; 41.8% in experiment [6]. The growth in experiment [7] was 76.4%; in [8], 72.8%; in experiment [9] it was 79.9%; in [10], 60.6%; in experiment [11], 77.9%; in [12], 7.64% (active). Moreover, the growth in [13] is 88.4%; in [14] it was 83.3%; in [15], 63.4%; in experiment [16], 87%; in experiment [17] it was 103%; in experiment [18], 49.4%. For the same molecule, the growth is 75.2% in [19] and 87.2% in experiment [20].

Consider `O=C(COc1ccc(C2SCC(=O)N2c2ccc(F)cc2)cc1)c1ccccc1` (stereo not given), for which the growth in experiment [1] was 95.6%; in experiment [2], 91.7%; in experiment [3], 98.3%; in [4] it was 95.5%; in experiment [5], 108%; in [6] it was 76.7%. In addition, the growth is 84.1% in experiment [7]; 87.9% in experiment [8]; 102% in experiment [9]; 112% in experiment [10]; 104% in experiment [11]; 91.6% in experiment [12]. Also, the growth in [13] is 97.9%; in [14], 81.4%; in [15], 102%; in [16] it was 89.4%; in experiment [17], 94.5%; in [18], 102%. Besides, the growth in [19] is 100%; in [20], 93.6%.

On to `COc1ccc(-c2ccc3c4c(cccc24)C(=O)N(N2C(=O)c4cccc5cccc(c45)C2=O)C3=O)cc1`, for which the growth was 96.1% in experiment [1]; 101% in experiment [2]; 102% in experiment [3]; 92.7% in [4]; 102% in experiment [5]; 75.6% in [6]. The growth in experiment [7] was 97.1%; in experiment [8], 107%; in experiment [9], 99.2%; in experiment [10], 103%; in experiment [11], 112%; in experiment [12] it was 86.4%. The growth in [13] is 93.1%; in [14], 83.7%; in experiment [15] it was 108%; in [16], 97.8%; in experiment [17] it was 105%; in experiment [18] it was 95.7%. Moreover, the growth is 105% in experiment [19] and 94.1% in [20].

`Clc1ccc(-c2nc3ccc(/C(=N\N=C\c4ccccc4)c4ccccc4)cc3[nH]2)cc1`: the growth in experiment [1] is 95%; in experiment [2], 82.4%; in experiment [3] it was 92.4%; in experiment [4], 111%; in experiment [5], 92.5%; in [6], 96.3%. The growth is 76.4% in [7]; 81% in [8]; 84.3% in experiment [9]; 73.1% in [10]; 92.5% in [11]; 53.6% in experiment [12]. Further, the growth in experiment [13] is 97.6%; in [14], 95.8%; in experiment [15], 90.1%; in experiment [16], 92.5%; in [17] it was 80.7%; in experiment [18] it was 92.7%. Also, the growth in experiment [19] is 101%; in [20], 77.4%.

On to `Oc1ccc(CSc2nnc(-c3ccncc3)o2)c2cccnc12`, for which the growth in experiment [1] is 17.7%; in experiment [2], 22.7%; in experiment [3], 39.4%; in experiment [4], 12.3%; in [5] it was 4.37% (active); in experiment [6], -20.8% (active). The growth is 11.6% in experiment [7]; 15.4% in [8]; 31.3% in experiment [9]; 68.4% in experiment [10]; 26% in [11]; 14.7% in [12]. Moreover, the growth is 2.27% (active) in [13]; 24.5% in experiment [14]; 7.2% (active) in [15]; 26.3% in experiment [16]; 3.07% (active) in [17]; 18% in experiment [18]. Further, the figures for the growth in experiment [19] and in experiment [20] were -2.73% (active) and 25.4%, respectively.

Regarding `O=S(=O)(Nc1cc(Cl)cc(Cl)c1)c1ccc(-c2cnc(C3CC3)o2)cc1`, the growth in [1] is 42.9%; in experiment [2] it was 43.4%; in experiment [3] it was 49.9%; in experiment [4], 43.1%; in [5], 18.7%; in [6], 64.6%. The growth was 33.9% in experiment [7]; 43.1% in experiment [8]; 50.3% in [9]; 14.2% in [10]; 22.3% in experiment [11]; 14.4% in [12]. The growth in experiment [13] was 60.4%; in [14], 47.5%; in [15], 8.4% (active); in [16], 66.6%; in experiment [17], 17.4%; in experiment [18], 13.7%. For the same molecule, the growth was 75.1% in [19] and 19.9% in experiment [20].

Turning to `C#C[C@]1(O)CC[C@H]2[C@@H]3CC=C4c5sc(-c6ccc(OC)cc6)nc5CC[C@]4(C)[C@H]3CC[C@@]21C`, the growth in [1] is 73.7%; in [2], 69.3%; in experiment [3] it was 74.5%; in experiment [4] it was 70.8%; in [5], 43.5%; in [6] it was 102%. Also, the growth was 80.6% in experiment [7]; 74.7% in experiment [8]; 16.8% in experiment [9]; 81.9% in experiment [10]; 76.9% in experiment [11]; 14.5% in experiment [12]. Moreover, the growth is 51% in experiment [13]; 72.3% in [14]; -46.3% (active) in experiment [15]; 58.9% in [16]; -36.6% (active) in experiment [17]; 18.1% in [18]. Also, the growth is 30.3% in [19] and 36.4% in experiment [20].

In the case of `Cc1nn(-c2ccccc2)c2nc(CCl)[nH]c(=O)c12`, the growth in experiment [1] is 98.8%; in experiment [2] it was 111%; in [3] it was 103%; in experiment [4] it was 98.3%; in [5], 102%; in experiment [6], 117%. In addition, the growth in experiment [7] was 89.8%; in experiment [8], 97.7%; in experiment [9], 4.55% (active); in experiment [10], 110%; in experiment [11], 83.6%; in experiment [12], 19.2%. Also, the growth in experiment [13] was 103%; in experiment [14], 88.4%; in experiment [15] it was 99.2%; in experiment [16] it was 106%; in [17], 109%; in experiment [18], 36.9%. Also, the growth in experiment [19] is 97.9%; in [20], 99%.
